# From the supplement of paper PMC8728848
# The sample as a whole holds a higher share of the strongest signals than the screen did.
# Experiments:
# Test in all cases: glycan array binding signal (z-score within array); higher = stronger binding
# Settings in all cases: glycan notation: IUPAC condensed, linker removed
# [1] = molecular target: Fuc(a1-2)Gal(b1-3)GalNAc
# How it was run: (§1)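 The binding signal is a Z-score computed within each array and averaged over linkers. Arrays of the same protein sequence at different concentrations or buffers were also averaged together. Data originate from 3228 arrays in the Consortium for Functional Glycomics database, kept only where the protein sequence was available.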
# [2] = molecular target: Fuc(a1-2)Gal(b1-3)GalNAc(a1-3)[Fuc(a1-2)]Gal(b1-4)Glc
# How it was run: as §1
# [3] = molecular target: Fuc(a1-2)Gal(b1-4)GlcNAc(b1-2)Man(a1-3)[Fuc(a1-2)Gal(b1-4)GlcNAc(b1-2)Man(a1-6)]Man(b1-4)GlcNAc(b1-4)GlcNAc
# How it was run: as §1
# [4] = molecular target: Fuc(a1-2)Gal(b1-4)GlcNAc(b1-3)[Fuc(a1-3)[Gal(b1-4)]GlcNAc(b1-6)]Gal(b1-4)Glc
# How it was run: as §1
# [5] = molecular target: Fuc(a1-2)Gal(b1-4)GlcNAc(b1-6)GalNAc
# How it was run: as §1
# [6] = molecular target: Fuc(a1-2)Gal(b1-4)[Fuc(a1-3)]GlcNAc(b1-3)GalNAc
# How it was run: as §1
# [7] = molecular target: Fuc(a1-2)Gal3S(b1-4)GlcNAc
# How it was run: as §1
# [8] = molecular target: Fuc(a1-2)[Gal(a1-3)]Gal(b1-4)GlcNAc(b1-2)Man
# How it was run: as §1
# [9] = molecular target: Fuc(a1-2)[Gal(a1-3)]Gal(b1-4)[Fuc(a1-3)]Glc
# How it was run: as §1
# [10] = molecular target: Fuc(a1-2)[GalNAc(a1-3)]Gal(b1-3)GlcNAc(b1-6)GalNAc
# How it was run: as §1
# [11] = molecular target: Fuc(a1-2)[GalNAc(a1-3)]Gal(b1-4)GlcNAc(b1-2)Man(a1-3)[Fuc(a1-2)[GalNAc(a1-3)]Gal(b1-4)GlcNAc(b1-2)Man(a1-6)]Man(b1-4)GlcNAc(b1-4)[Fuc(a1-6)]GlcNAc
# How it was run: as §1
# [12] = molecular target: Fuc(a1-3)[Gal(b1-4)]GlcNAc(b1-2)Man(a1-3)[Fuc(a1-3)[Gal(b1-4)]GlcNAc(b1-2)Man(a1-6)]Man(b1-4)GlcNAc(b1-4)[Fuc(a1-6)]GlcNAc
# How it was run: as §1
# [13] = molecular target: Fuc(a1-3)[Gal(b1-4)]GlcNAc6S
# How it was run: as §1
# [14] = molecular target: Gal(a1-3)Gal(b1-4)GlcNAc(b1-2)Man(a1-3)[Gal(a1-3)Gal(b1-4)GlcNAc(b1-2)Man(a1-6)]Man(b1-4)GlcNAc(b1-4)GlcNAc
# How it was run: as §1
# [15] = molecular target: Gal(a1-3)Gal(b1-4)[Fuc(a1-3)]GlcNAc
# How it was run: as §1
# [16] = molecular target: Gal(a1-3)GalNAc
# How it was run: as §1
# [17] = molecular target: Gal(a1-3)[Gal(a1-4)]Gal(b1-4)GlcNAc
# How it was run: as §1
# [18] = molecular target: Gal(a1-4)Gal(b1-4)GlcNAc(b1-3)Gal(b1-4)Glc
# How it was run: as §1
# [19] = molecular target: Gal(b1-3)GalNAc(b1-3)Gal
# How it was run: as §1
# [20] = molecular target: Gal(b1-3)GlcNAc(b1-2)Man
# How it was run: as §1
# [21] = molecular target: Gal(b1-3)GlcNAc(b1-2)[Gal(b1-3)GlcNAc(b1-6)]Man(a1-6)[Gal(b1-3)GlcNAc(b1-2)Man(a1-3)]Man(b1-4)GlcNAc(b1-4)GlcNAc
# How it was run: as §1
# [22] = molecular target: Gal(b1-3)GlcNAc(b1-3)Gal(b1-4)GlcNAc(b1-3)Gal(b1-4)GlcNAc(b1-2)[Gal(b1-3)GlcNAc(b1-3)Gal(b1-4)GlcNAc(b1-3)Gal(b1-4)GlcNAc(b1-6)]Man(a1-6)[Gal(b1-3)GlcNAc(b1-3)Gal(b1-4)GlcNAc(b1-3)Gal(b1-4)GlcNAc(b1-2)Man(a1-3)]Man(b1-4)GlcNAc(b1-4)[Fuc(a1-6)]GlcNAc
# How it was run: as §1
# [23] = molecular target: Gal(b1-3)GlcNAc(b1-3)Gal(b1-4)GlcNAc(b1-6)[Gal(b1-3)GlcNAc(b1-3)]Gal(b1-4)Glc
# How it was run: as §1
# [24] = molecular target: Gal(b1-3)[Fuc(a1-4)]GlcNAc(b1-2)Man(a1-3)[Gal(b1-3)[Fuc(a1-4)]GlcNAc(b1-2)Man(a1-6)]Man(b1-4)GlcNAc(b1-4)[Fuc(a1-6)]GlcNAc
# How it was run: as §1
# [25] = molecular target: Gal(b1-4)GalNAc(b1-3)[Fuc(a1-2)]Gal(b1-4)GlcNAc
# How it was run: as §1
# [26] = molecular target: Gal(b1-4)GlcNAc(b1-2)Man
# How it was run: as §1
# [27] = molecular target: Gal(b1-4)GlcNAc(b1-2)Man(a1-6)Man(b1-4)GlcNAc(b1-4)GlcNAc
# How it was run: as §1
# [28] = molecular target: Gal(b1-4)GlcNAc(b1-2)[Gal(b1-4)GlcNAc(b1-6)]Man(a1-6)[GlcNAc(b1-4)][Gal(b1-4)GlcNAc(b1-2)[Gal(b1-4)GlcNAc(b1-4)]Man(a1-3)]Man(b1-4)GlcNAc(b1-4)[Fuc(a1-6)]GlcNAc
# How it was run: as §1
# [29] = molecular target: Gal(b1-4)GlcNAc(b1-3)Gal(b1-4)GlcNAc(b1-2)Man(a1-3)[Gal(b1-4)GlcNAc(b1-3)Gal(b1-4)GlcNAc(b1-2)Man(a1-6)]Man(b1-4)GlcNAc(b1-4)GlcNAc
# How it was run: as §1
# [30] = molecular target: Gal(b1-4)GlcNAc(b1-3)Gal(b1-4)GlcNAc(b1-3)Gal(b1-4)GlcNAc
# How it was run: as §1
# [31] = molecular target: Gal(b1-4)GlcNAc(b1-3)Gal(b1-4)GlcNAc(b1-3)Gal(b1-4)GlcNAc(b1-3)Gal(b1-4)GlcNAc(b1-3)Gal(b1-4)GlcNAc(b1-2)Man(a1-3)[Gal(b1-4)GlcNAc(b1-3)Gal(b1-4)GlcNAc(b1-3)Gal(b1-4)GlcNAc(b1-3)Gal(b1-4)GlcNAc(b1-3)Gal(b1-4)GlcNAc(b1-2)Man(a1-6)]Man(b1-4)GlcNAc(b1-4)GlcNAc
# How it was run: as §1
binder,measurement,setting,value
GS7807Q-bfa-507-19-507 (Bacteroides fragilis) (protein) ASCNKFDDLNTNPDAATKVTAPMLATKLILNITQQGSAKNFVYHSMLSKQIAWSENASDEQYNLFGRTDFDGYTILTNCQKMVDAANEGDKDSYAALAKFMKAYKLFYKSLEVGDIPYSDALKGEEGVQKPKYDTQKEVMRQVLEDLEEAYTLFSSGSDFDGDPIFGGDTENWKKTVVAFELKVLTHLCKKDTDADLKVKERFARLVSSGSLMTSNADNFQLVYSNKAGQLYPFYYTQNKHSDYLMMSSVIIDNLKKFNDYRMFYYASPAKAQTDKGIKDSEWDAYLSIDPSDSYSNISVLYGKGEFCLANLRYTRVPEGEPLMRLSYAEQNFILAEGAVRGWISEDASTYYKKGIEASMNFIADNTPDKEEYTHGRTITQEYIQEYLAQPVIQLSGDKEKDLEMILLQRYLASFLQHPYDAYYDYRRTGYPVLPINPSTNLNTEKNKIPTRWMYPEAEFSYNPDNANEAVQRQYNGSDDVNKLMWILQ,glycan array binding signal (z-score),[1],-1.06
same,glycan array binding signal (z-score),[2],-0.063
same,glycan array binding signal (z-score),[3],6.11
same,glycan array binding signal (z-score),[4],0.636
same,glycan array binding signal (z-score),[5],4.43
same,glycan array binding signal (z-score),[6],1.5
same,glycan array binding signal (z-score),[7],-0.3
same,glycan array binding signal (z-score),[8],-0.226
same,glycan array binding signal (z-score),[9],1.42
same,glycan array binding signal (z-score),[10],-0.083
same,glycan array binding signal (z-score),[11],-0.243
same,glycan array binding signal (z-score),[12],-0.03
same,glycan array binding signal (z-score),[13],-1.03
same,glycan array binding signal (z-score),[14],3.33
same,glycan array binding signal (z-score),[15],0.431
same,glycan array binding signal (z-score),[16],-0.197
same,glycan array binding signal (z-score),[17],0.361
same,glycan array binding signal (z-score),[18],-0.723
same,glycan array binding signal (z-score),[19],0.094
same,glycan array binding signal (z-score),[20],-0.443
same,glycan array binding signal (z-score),[21],0.94
same,glycan array binding signal (z-score),[22],3.08
same,glycan array binding signal (z-score),[23],3.63
same,glycan array binding signal (z-score),[24],3.07
same,glycan array binding signal (z-score),[25],0.8
same,glycan array binding signal (z-score),[26],0.859
same,glycan array binding signal (z-score),[27],0.767
same,glycan array binding signal (z-score),[28],-0.993
same,glycan array binding signal (z-score),[29],3.08
same,glycan array binding signal (z-score),[30],0.693
same,glycan array binding signal (z-score),[31],-0.15
